Bioassay records: PubChem, National Center for Advancing Translational Sciences (NCATS)
The full list was thinned out, with hits kept by preference.
nsP2pro inh: CHIKV nsP2 protease inhibition, primary qHTS. FRET peptide cleavage, nsP2pro, fluorescence 1 h. Potency, µM (top dose mostly 24.9 µM), for inactives: at the highest dose activity change, negative = inhibition, actives largely listed as inhibitors. actives 1.1% (n = 31,000). AID 1964107; calls by dose curve; further: nearly all actives have a fitted effect of over 60% in size
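Recombinant nsP2pro (150 nM) was preincubated with compound 15 min at room temperature in 10 mM Tris-HCl pH 8.0, 0.01% Tween 20. Peptide 2 FRET substrate (2.5 uM) was then added and fluorescence read after 1 h. Seven-point series, up to 25 uM.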
Starred values were filed as active, the others as inactive; [ ] = dose if it differs, or a comment. On the % scale 0 is the no-effect control and ±100 the full control effect; potency means the concentration at half of the fitted maximal effect.

CCOC(=O)c1c(Nc2ccccc2)nnc(-c2ccccc2)c1-c1ccccc1 was read as nsP2pro inh -16.2%.
`COc1ccc(NC(=S)N2CCN(c3cccc(C(F)(F)F)c3)CC2)nc1` gave nsP2pro inh -12.7%.
For O=C(O)c1ccc(OCCCOc2ccc(C(=O)O)cc2)cc1 the results were nsP2pro inh 3.5%.
For C[C@@H]1O[C@@H](O[C@@H]2/C=C/C=C/C=C\C=C\C[C@H](C)OC(=O)/C=C/[C@H]3O[C@@H]3C[C@H](O)C[C@]3(O)C[C@@H](O)[C@@H](C(=O)O)[C@H](C2)O3)[C@H](O)[C@H](N)[C@@H]1O the results were nsP2pro inh -5.8%[10 µM].
`CCO/N=C(\C(=O)N[C@@H]1C(=O)N2C(C(=O)O)=C(Sc3nc(-c4cc[n+](C)cc4)cs3)CS[C@H]12)c1nsc(NP(=O)(O)O)n1` gave nsP2pro inh 11.1µM*.
For Cc1ccnc(NC(=S)N2CC3CN(c4ncc(C(F)(F)F)cc4Cl)CC3C2)c1 (stereo unspecified) the results were nsP2pro inh -0.9%.
For O=C(O)C(c1ccc2c(c1)OCCO2)N1CCCN(c2ncccn2)CC1 (stereo unspecified) the results were nsP2pro inh -3.9%.
CO/N=C(\C(=O)N[C@@H]1C(=O)N2C(C(=O)O)=C(CSc3cnns3)CS[C@H]12)c1csc(N)n1 was read as nsP2pro inh -46.3%.
For Cc1ccc(-n2nc(C)c([C@@H]3C=C[C@@H](NC(=O)NC(C)C)C3)c2C)cc1Cl the results were nsP2pro inh -5.0%[39.2 µM].
`COC(=O)c1ccc(O)c2ncc(-c3ccc(C(=O)N4CCNCC4)cc3)cc12` gave nsP2pro inh inactive.
For CCN1CCN(c2ncc3c(n2)CCN(Cc2ccc(OC)c(OC)c2)C3)CC1 the results were nsP2pro inh 11.2µM*.
Screening CC(=O)c1c(C)oc2c1cc(NS(=O)(=O)c1c(C)cc(C)cc1C)c1ccccc12 returned nsP2pro inh -26.5%.
`COc1ccc(-c2csc(NC(=O)[C@H]3CCCCN3S(=O)(=O)c3ccc(C)cc3)n2)cc1` gave nsP2pro inh 2.2%.
Screening CCCCc1ccc(O)cc1O returned nsP2pro inh -5.6%.
For Cc1cc(NS(=O)(=O)c2ccc(NC(=O)Cc3ccc(F)c(Cl)c3)cc2)no1 the results were nsP2pro inh 4.7%.
`O=C(c1ccc(F)cc1)N1CCCC(C(=O)N2CCC(c3nc4ncccc4[nH]3)CC2)C1` (stereo unspecified) gave nsP2pro inh -13.5%.
CC(C)(C)OC(=O)N1CCN(c2ccc(NCc3cncc(-c4ccc(C#N)cc4)c3)cc2)CC1 was read as nsP2pro inh inactive.
Screening O=C(Cn1nc(C2CCCCC2)ccc1=O)NCCc1ccccc1 returned nsP2pro inh inactive.
For CC(C)CCN1CC2(CCCN(S(=O)(=O)N3CCOCC3)C2)CCC1=O (stereo unspecified) the results were nsP2pro inh 4.3%.
For COc1cc2c(c(OC)c1OC)-c1c(cc3c(c1OC)OCO3)C[C@@H](C)[C@@H](C)C2 the results were nsP2pro inh -16.5%.
Screening Cc1cc(OCC(=O)N2CCN(CCc3ccncc3)CC2)ccc1Cl returned nsP2pro inh -13.6%.
For CCOc1ccc(NC(=O)c2c(NCc3cccnc3)sc3c2CCC(C)C3)cc1 (stereo unspecified) the results were nsP2pro inh 11.2µM*.
Screening Cc1cc(C)nc(NC(=S)N2CCN(c3ccc(N4CCCC4)nn3)CC2)c1 returned nsP2pro inh -4.9%.
Screening C=CC(=O)N1CCN(c2nc(=O)n(-c3c(C)ccnc3C(C)C)c3nc(-c4c(O)cccc4F)c(F)cc23)[C@@H](C)C1 returned nsP2pro inh -1.1%.
For O=C(O)Cc1cccn1-c1ccc(Cl)cc1 the results were nsP2pro inh 4.47µM*.
`CN1C(=O)N(c2ccc(C#N)c(C(F)(F)F)c2)C(=O)[C@]1(CO)c1ccccc1` gave nsP2pro inh -4.8%.
`Cc1cc2c(cc1C1(c3ccc(C(=O)O)cc3)CC1)C(C)(C)CCC2(C)C` gave nsP2pro inh -4.0%.
Screening CCS(=O)(=O)N1C[C@@H](C(=O)NCc2ccc(C)o2)[C@H](c2ccncc2)C1 returned nsP2pro inh -27.2%.
`O=C1COc2ccc(N3CCOCC3)nc2CN1Cc1ccc(F)cc1` gave nsP2pro inh 11.2µM*.
`Cc1cc(C(=O)Nc2nc3cccc(Cl)c3n2C2CCCCN(C(=O)/C=C/CN(C)C)C2)ccn1` (stereo unspecified) gave nsP2pro inh inactive.
O=C(Nc1ccc(Cl)cc1)N1CCC(c2ccccc2)C1 (stereo unspecified) was read as nsP2pro inh -10.2%.
For CCCC1(CO)CCCN(CC(=O)NC(C)(C)CC)C1 (stereo unspecified) the results were nsP2pro inh -5.1%.
CN(C)CC(=O)N1CCC[C@@H](n2nc(-c3ccc(Oc4ccccc4)cc3)c3c(N)ncnc32)C1 was read as nsP2pro inh 130.9%.
For CCNC(=O)N[C@@H]1C=C[C@@H](c2c(C)nn(-c3ccc(OC)cc3)c2C)C1 the results were nsP2pro inh 0.5%[39.2 µM].
`FC(F)(F)c1ccccc1-c1nc(NCc2ccc(-c3ccncc3)cc2)c2ccccc2n1` gave nsP2pro inh -11.2%.
Screening CCS(=O)(=O)Nc1ccc(C)n(CC(=O)NC2CCCCC2)c1=O returned nsP2pro inh -11.3%.
O=c1ccc(-c2cccs2)c2n1C[C@H]1C[C@@H]2CN(S(=O)(=O)c2ccccc2)C1 was read as nsP2pro inh 15.8µM*.
COC(=O)C1=COC(OC2OC(CO)C(O)C(O)C2O)C2C(C)CC(=O)C12O (stereo unspecified) was read as nsP2pro inh -13.8%[10 µM].
For O=C(NCc1ccncc1)c1nc2c(o1)CCN(CCCc1ccccc1)CC2 the results were nsP2pro inh 14.1µM*.
CC1OC2OC3C(OCC(O)C3O)OC(=O)C34CCC(C)(C)CC3C3=CCC5C6(C)CC(O)C(OC7OC(CO)C(O)C(O)C7OC7OCC(OC(=O)CC(C)(O)CC(=O)OC1C(OC1OCC(O)C(O)C1O)C2O)C(O)C7O)C(C)(CO)C6CCC5(C)C3(C)CC4O (stereo unspecified) was read as nsP2pro inh -5.5%[10 µM].
For CC1=C(C(=O)OCC2CCCCC2)C(c2ccccc2F)CC(=O)N1 (stereo unspecified) the results were nsP2pro inh -8.0%.
Screening Cc1nc(C)c(C(=O)Nc2nn(Cc3ccccc3)c3cccc(OC(C)C)c23)o1 returned nsP2pro inh -10.8%.
Screening Cc1cc(C)nc(NC(=S)N2CCN(c3ccc(Cl)nn3)CC2)c1 returned nsP2pro inh -9.5%.
`O=c1[nH]c2ccc(S(=O)(=O)Nc3cc(Cl)ccc3O)cc2o1` gave nsP2pro inh 25.9%.
For CN(Cc1ccccc1)C(=O)[C@H](NC(=O)c1cc2cc(NC(=O)c3ccccc3-c3ccc(C(F)(F)F)cc3)ccc2n1C)c1ccccc1 the results were nsP2pro inh -4.2%.
For CC(C)n1nccc1S(=O)(=O)N[C@@H]1[C@@H](Cc2ccccc2)[C@H]2OCC[C@@H]12 the results were nsP2pro inh -8.9%.
`COC1=C2C[C@H](C)C[C@H](OC)[C@H](O)[C@@H](C)/C=C(/C)[C@H](OC(N)=O)[C@@H](OC)/C=C\C=C(\C)C(=O)NC(=CC1=O)C2=O` gave nsP2pro inh 12.4µM*.
For COc1ccccc1Oc1ccc(N(Cc2cccnc2)S(=O)(=O)CC(F)(F)F)cc1 the results were nsP2pro inh 11.1µM*.
Screening CC(C)CNC(=O)c1ccc2nnc(C(C)(C)C)n2c1 returned nsP2pro inh -12.0%[39.2 µM].
Screening COC(=O)C1CCc2sc(NC(=O)Cc3ccccc3)c(C(=O)Nc3ccc(Cl)cc3)c21 (stereo unspecified) returned nsP2pro inh inactive.
`CC(C)=CCN1Cc2ccccc2NC(=O)C12CCNC2` (stereo unspecified) gave nsP2pro inh 10µM*.
`Cc1nn(-c2ccccn2)c(C)c1[C@@H]1C=C[C@@H](NC(=O)CCC(=O)O)C1` gave nsP2pro inh 2.9%[39.2 µM].
